# In the library only some 19% were active in any assay of this set; here they are far more common.
# HT1080NT lethal: kills 2HG-producing HT-1080-NT fibrosarcoma cells; HT-1080-NT fibrosarcoma viability, CellTiter-Glo ATP luminescence, 48 h; 360,000 tested, 1.6% active; Potency, µM (doses to about 46.1 µM), for the others: top-dose activity, negative = less viability, usual class: cytotoxic; AID 686970;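 note: NT is the 2HG producing partner of a matched IDH1 knockdown line; potency is the fitted concentration of half-maximal effect; 0% = DMSO-treated cells and -100% = media-only wells without cells; nearly all actives have a fitted effect of over 55% in size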
#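 Toxicity toward the 2HG-producing NT line was scored as %Activity, normalised to DMSO and no-cell wells, from CellTiter-Glo luminescence after 48 hours' treatment.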
# DT40 TDP1 no CPT: qHTS for Inhibitors of human tyrosyl-DNA phosphodiesterase 1 (TDP1): qHTS in cells in absence of CPT; DT40 Tdp1-/- hTDP1 cells, no CPT, ATP luminescence, 48 h; Potency, µM (series often up to 46.2 µM), for the others: top-dose activity change, negative = growth inhibition, actives largely listed as inhibitors; 420,000 tested, 15% active; AID 686978, 2013; note: potency is the fitted concentration of half-maximal effect; nearly all actives have a fitted effect of over 55% in size
#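 Stably hTDP1-transfected Tdp1-null chicken DT40 cells were treated with library compounds minus camptothecin and grown for at least 48 hr at 37 °C, after which cellular ATP was quantified by luminescence.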
# DT40 TDP1 CPT: DT40-hTDP1 cell growth loss with CPT | chicken DT40 Tdp1-/-;hTDP1 cells + 20 nM CPT, ATP luminescence, 48 h | 420,000 tested, 12% active | Potency, µM (doses to about 46.2 µM), inactives show at the top dose activity change, negative = growth inhibition, usual class: inhibitors; note: potency is the fitted concentration of half-maximal effect; nearly all actives have a fitted effect of over 55% in size
#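 Cell growth measured by CellTiter-Glo luminescence after a minimum 48 h, 37 C compound exposure with 20 nM CPT in Tdp1-knockout DT40 cells stably expressing hTDP1, seeded 400/well; qHTS titration format.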
# HT1080 IDH1KD tx: HT-1080 IDH1 knockdown cell toxicity (counter line) | HT-1080 IDH1 knockdown viability, ATP luminescence, 48 h | Potency, µM (series often up to 46.1 µM), for inactives: at the highest dose activity, negative = toxicity, most hits filed as cytotoxic | 360,000 tested, 2% active | AID 686971;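 note: potency is the fitted concentration of half-maximal effect; 0% = DMSO wells and -100% = cell-free medium wells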
#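 IDH1KD HT-1080 cells, 750/well, RPMI + 5% FBS; compound pinned after 2 h settling; 48 h, 37 °C; CellTiter-Glo luminescence; % activity normalised to DMSO and no-cell wells; curves fitted, classed by r2 and efficacy.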
# IL-1B inflam inh: inhibitors of inflammasome signaling (IL-1 beta secretion). AID 743279. activity change, % at 57.5 µM. 360,000 tested, 4.7% active. THP-1 LPS/ATP IL-1B secretion, AlphaLISA, 16 h; stronger effect = lower value; in the data active = activity change below about -50%; inconclusive = mostly about -30% to -49%
#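 THP-1 cells pretreated 1 hr with compounds (up to 57.5 uM final), then stimulated with LPS (250 ng/mL final) plus ATP (1.25 mM final); secreted IL-1B measured by AlphaLISA after 16 hr, decreased signal indicating inhibition.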
# * hit, by the source's call; i = inactive; ? = inconclusive; . = no result shown; [ ] = remark or other dose. Unless noted, calls come from the whole dose curve; as a rule, active = well fitted curve in the direction sought with a large enough effect; inconclusive = small, poorly fitted or top-dose-only effect, or another doubt; inactive = no such curve, though single readings can be large; an effect the other way counts as inactive or inconclusive. Unless noted, % is set by controls: 0 for no effect and ±100 for the full control effect.
SMILES,HT1080NT lethal,DT40 TDP1 no CPT,DT40 TDP1 CPT,HT1080 IDH1KD tx,IL-1B inflam inh
COC(=O)c1c(C(=O)OC)c2ccncn2c1Cl,13%,-29%,-15%,9%,24
COc1ccc(-c2noc(CSc3nc(N)cc(=O)[nH]3)n2)cc1,?,18µM*,16µM*,?,20
COc1ccc(-c2ccc(=O)n(CC(=O)Nc3ccc(N(C)C)cc3)n2)cc1,.,1%,1%,.,.
O=C(OCc1ccccc1)N1CCC2CC1c1cc(N3CCN(S(=O)(=O)c4cccc5ccccc45)CC3)ccc12 (stereo unspecified),19%,?,-22%,16%,45
COc1ccc(-n2cc(CN3CCCC3)c(-c3cccc(F)c3)n2)cc1,-8%,21µM*,?,-18%,-77*
CNC(=O)c1ccc(CSc2nc3cccnc3n2Cc2cccc(F)c2)cc1,.,18µM*,3.7µM*,.,.
CCCCN(C=O)c1c(CC)nc2c(OCc3ccccc3C)cccn12,13%,?,15µM*,-18%,6
CC1=C(O)C(=O)C(C2=C(O)C(=O)C(C)=C(O)C2=O)=C(O)C1=O,-1%,-2%,-16%,-14%,-15
CCOC(=O)COc1ccc(F)cc1C(=O)c1ccn2nc(-c3ccc(C)cc3)cc2n1,.,-9%,-2%,.,.
O=S(=O)(c1ccc(Br)cc1)N1CCN(c2ccc3nnc(-c4ccccc4)n3n2)CC1,2%,21µM*,18µM*,7%,14
Cc1ccc(CNC(=O)C23CN(Cc4ccccc4)CC2C(c2ccc([N+](=O)[O-])cc2)=NO3)cc1 (stereo unspecified),-6%,?,?,-2%,0
CC(C)Cc1ccc(CN2CCCC(NC(=O)CCCN3CCCC3=O)C2)cc1 (stereo unspecified),-1%,21µM*,?,0%,30
Cc1cc(-c2cc(C(=O)NCc3ccccc3)on2)nc(NCC2CC2)n1,-10%,-17%,-20%,-19%,4
CC(C)c1ccc(Cn2ccc3c4c(N)nc(NC5CC5)nc4ccc32)cc1,.,3.3µM*,4.7µM*,.,.
CCOc1ccccc1NC(=O)Cn1nnc(C(=O)NCc2ccc3c(c2)OCO3)c1N,?,2.6µM*,4.1µM*,12µM*,30
O=C(/C=C/c1ccccc1)Oc1cccc2cccnc12,11%,8.2µM*,?,3%,-2
COc1ccc(C2c3c4c(n(C)c3CCN2C)CCN(C)C4c2ccc(OC)cc2)cc1 (stereo unspecified),?,?,?,?,-55*
Cc1ccc(S(=O)(=O)N2[C@H](CC(=O)c3cccc4ccccc34)OC[C@@H]2C)cc1,?,?,?,-29%,-3
Cc1cc2c(cc3c(=O)n(CC(=O)NCCCN4CC(C)CC(C)C4)ncn32)s1 (stereo unspecified),8%,10%,5%,21%,?
COc1ccc(Nc2cc(C)nc3ccc(C)cc23)cc1,-20%,16µM*,?,-3%,-21
O=C(Cn1c(=O)n(Cc2ccco2)c(=O)c2c3c(sc21)CCCCC3)c1ccccc1,-12%,15µM*,15µM*,-16%,14
O=C(COc1ccc(Cl)cc1)N(Cc1ccccc1)c1nc(-c2ccccc2)cs1,8%,26µM*,?,9%,8
Cc1ccc(NC(=O)C(C)OC(=O)COc2cccc(C(F)(F)F)c2)cc1 (stereo unspecified),11%,2%,-10%,5%,8
CCCCCCCc1ccc(C2NC(=S)NC3=C2C(=O)c2ccccc23)cc1 (stereo unspecified),3%,?,16µM*,3%,9
CCCS(=O)(=O)N1CCN(Cc2ccc(OCc3ccccc3)c(OC)c2)CC1,-8%,?,?,-28%,-73*
SMILES,HT1080NT lethal,DT40 TDP1 no CPT,DT40 TDP1 CPT,HT1080 IDH1KD tx,IL-1B inflam inh
CC(C)c1nnc(NC(=O)c2sc3ccccc3c2Cl)s1,-18%,-20%,-22%,1%,7
COc1ccc(CN2C(=O)c3ccccc3C2c2nnnn2Cc2ccccc2)cc1OC (stereo unspecified),1%,?,?,6%,6
Cc1ccc(CNC(=O)CS(=O)(=O)Cc2nc(-c3ccccc3C)oc2C)cc1,.,16µM*,?,.,.
CC(C)[C@H](NS(=O)(=O)c1ccccc1)C(=O)OCC(=O)N1N=C(c2ccc(Cl)cc2)CC1c1ccco1 (stereo partly specified),?,13µM*,18µM*,?,-72*
CN(C)c1ccc(C=C2SC(=S)NC2=O)cc1,0%,?,0%,-1%,13
Cc1cccc(-c2noc(CCC(=O)NCc3ccco3)n2)c1,?,-16%,?,-6%,2
COC(=O)C[C@@H]1CC[C@@H](NS(=O)(=O)c2ccc(OC)cc2)[C@@H](CO)O1,23%,0%,0%,15%,23
COc1ccc(N2CCN(C(=O)c3cc(=O)c4cc(C)c(C)cc4o3)CC2)cc1,12%,?,3%,3%,-7
Cc1ccccc1OCC(O)CN1CCN(C)CC1 (stereo unspecified),4%,6%,1%,4%,1
Cc1nc(NC(=O)C2CC2)sc1C(=O)N1CCCCC1,4%,-8%,-4%,-1%,12
CCCCOc1ccc(C(=O)NNC(=O)C2C3C=CC(C3)C2C(=O)O)cc1 (stereo unspecified),-9%,-17%,-18%,-1%,-14
O=C(c1ccccc1F)N1CCN(Cc2nc3sc4c(c3c(=O)[nH]2)CCCC4)CC1,-8%,-16%,2%,-13%,-7
CCn1c(C)nc2cc(C(=O)NNC(=O)CCC3CCCCC3)ccc21,1%,-20%,7%,3%,14
CCOC(=O)N1CCN(C(=O)CN(C2CCCCC2)S(=O)(=O)c2ccc(C)cc2)CC1,16%,?,?,20%,-5
CC(=O)N1CCN(Cc2cc(=O)oc3cc(C)cc(C)c23)CC1,4%,-15%,-2%,16%,-15
O=C(c1ccco1)N1CCCN(Cc2cn[nH]c2-c2ccc(-c3ccccc3)cc2)CC1,-18%,?,-6%,-16%,-82*
CC(C)C1Cc2c(sc3ncnc(NN)c23)CO1 (stereo unspecified),-14%,12µM*,8.2µM*,-17%,57
CCOC(=O)N1CCc2c(sc3c2c(=O)n(-c2ccc(Cl)cc2)c(=O)n3CC(=O)c2ccc(F)cc2)C1,.,21µM*,?,.,.
COc1ccc(C)cc1NC(=O)Cn1c(=O)oc2cc(S(=O)(=O)NCc3ccccc3)ccc21,.,15µM*,16µM*,.,.

# Source: PubChem
